Measured values reported in PubChem BioAssay (Tox21).
Values without a mark were called inactive. Where a call stands in place of a potency, no number is given. Active and inactive are the calls of the source. The call rests on the fitted dose curve; in most records, active means well fitted curve in the direction sought with a large enough effect in the repeat runs; inconclusive means weak or mixed curves; inactive means flat fitted curve, though single readings scatter.

Test: qHTS assay to test for compound auto fluorescence at 460 nm (blue) in HepG2 cells (AID 720687)
Settings: autofluorescence 405/460 nm, 1 h; series mostly up to 91.3 µM
Source text: U.S. Tox21 Program National Center for Advancing Translational Sciences [NCATS] NIH Chemical Genomics Center [NCGC] U.S. Environmental Protection Agency [EPA] National Institutes of Environmental Health Sciences [NIEHS] National Toxicology Program [NTP] U.S. Food and Drug Administration [FDA] Tox21 Assay Overview: Compound auto fluorescence often interferes with screening of the compound library against various biological targets and signaling pathways. Some of these compounds may have fluorophoric properties. Such properties may interfere with the assay outputs resulting in false positives and/or negatives. To decrease such complications and ensure the compound activities are relevant in terms of biological response, the Tox21 10K compound library was screened for auto fluorescence. From the fluorophores used as reporter signals in our screening assays, the auto fluorescence equivalencies of compounds against three fluorophores have been evaluated: Triamterene, Fluorescein and Rose Bengal sodium for blue, green and red fluorescence, respectively. The fluorescence intensities were measured using Excitation/Emission wavelengths at 405/460nm, 485/535nm and 540/590nm for blue, green and red labels, respectively. This assay includes the blue fluorescence data.
Tox21 Assay Protocol Summary: 2,000 HepG2 cells in 5 uL of culture medium (MEM containing 10% FBS) per well were dispensed into black wall/clear bottom 1536-well plates using a Multidrop Combi Dispenser (ThermoFisher Scientific, Waltham, MA). The assay plates were incubated overnight at 37 C to allow cell attachment to the well bottom, followed by the transfer of 23 nL compound or DMSO vehicle by a pintool work station (Kalypsys , San Diego, CA). After the assay plates were incubated for 1 hr at 37 C and 5% CO2, fluorescence intensities in the assay plates were measured by an Envision (PerkinElmer, Shelton, CT) plate reader using three labels for measuring blue, green and red fluorescence at […] 460, 535 and 590 nm respectively.

| Compound | Potency | fluorescence, % of fluorescent control |
| --- | --- | --- |
| CC(C)(C)C(=O)O | inactive |  |
| CC[C@@H]([C@H](C)O)n1ncn(-c2ccc(N3CCN(c4ccc(OC[C@@H]5CO[C@@](Cn6cncn6)(c6ccc(F)cc6F)C5)cc4)CC3)cc2)c1=O | inactive |  |
| COc1cc2ncnc(Nc3ccc(F)c(Cl)c3)c2cc1OCCCN1CCOCC1 | inactive |  |
| O=C(O)C(Cc1cc(I)c(O)c(I)c1)c1ccccc1 (stereo not given) | inactive |  |
| c1ccc(COCc2ccccc2)cc1 | inactive |  |
| CO/N=C1\CN(c2nc3c(cc2F)c(=O)c(C(=O)O)cn3C2CC2)CC1CN (stereo not given) | inactive |  |
| CC(=N\O)/C(C)=N/O | inactive |  |
| CCNC(=O)N1CCN(CCCC(c2ccc(F)cc2)c2ccc(F)cc2)CC1 | inactive |  |
| CCC(Cc1ccccc1)(C(=O)c1ccc(N2CCOCC2)cc1)N(C)C (stereo not given) | inactive |  |
| Cc1cc(O)c(C(C)C)cc1Cl | inactive |  |
| O=C(N[C@@H](c1ccccc1)[C@@H]1CCCCN1)c1cccc(C(F)(F)F)c1Cl | inactive |  |
| CC(C)C(OC(=O)c1ccccc1)C(C)(C)COC(=O)c1ccccc1 (stereo not given) | inactive |  |
| CN1C(=O)CC(C)(c2ccccc2)C1=O (stereo not given) | inactive |  |
| c1cc[c]([Bi]([c]2ccccc2)[c]2ccccc2)cc1 | inactive |  |
| CC(C)C(=O)O | inactive |  |
| CCCCCCCCCCCC(=O)[O][Sn]([CH2]CCC)([CH2]CCC)[O]C(=O)CCCCCCCCCCC | inactive |  |
| O=C(CCCN1CCN(c2ccc(F)cc2)CC1)NC1c2ccccc2CSc2ccccc21 (stereo not given) | inactive |  |
| CC1CN(c2cc3c(cc2F)c(=O)c(C(=O)O)cn3-c2ccc(F)cc2F)CCN1 (stereo not given) | inactive |  |
| Cc1c(C(=O)NN2CCCCC2)nn(-c2ccc(Cl)cc2Cl)c1-c1ccc(Cl)cc1 | inactive |  |
| CCCOC(=O)c1ccc(C(=O)OCCC)nc1 | inactive |  |

| Compound | Potency | fluorescence, % of fluorescent control |
| --- | --- | --- |
| CCOC(=N)CC(=O)OCC | inactive |  |
| O=C(C(=O)c1ccccc1)c1ccccc1 | inactive |  |
| CCCCN(CCCC)CCCOC(=O)c1ccc(N)cc1 |  | -0.0696% [at 18.6 µM] |
| CCN(CC)CCNC(=O)c1ccc(NC(C)=O)cc1 | inactive |  |
| Oc1cc(O)c(Cl)cc1Cl | inactive |  |
| CC1C2CC(CC2C2CCCC(O)C2)C1(C)C (stereo not given) | inactive |  |
| CC1(C)C(=O)N(Br)C(=O)N1Cl | inactive |  |
| C=CC(C)=CCC=C(C)C | inactive |  |
| O=C(Nc1ccccc1)Nc1ccccc1 | inactive |  |
| CCC(C)(O)CCC=C(C)C (stereo not given) | inactive |  |
| CO[Si](C)(OC)OC | inactive |  |
| Cc1oc(C)c(C(=O)Nc2ccccc2)c1C | inactive |  |
| CO[C@@]12[C@H](COC(N)=O)C3=C(C(=O)C(C)=C(N)C3=O)N1C[C@@H]1N[C@@H]12 | inactive |  |
| CC(C)CCCCCOC(=O)CCCCC(=O)OCCCCCC(C)C | inactive |  |
| O=[N+]([O-])c1cccc(S(=O)(=O)NCCNS(=O)(=O)c2cccc([N+](=O)[O-])c2)c1 | inactive |  |
| CCCCC(=O)O[C@]1(C(=O)CO)CC[C@H]2[C@@H]3CCC4=CC(=O)CC[C@]4(C)[C@H]3[C@@H](O)C[C@@]21C | inactive |  |
| CCCCCCCCCCOS(=O)(=O)O | inactive |  |
| Nc1ccc(S(=O)(=O)O)c(N)c1 | inactive |  |
| COc1ccc(C(=O)c2cccc(O)c2)c(OC)c1 | inactive |  |
| Cc1nc2ccccn2c(=O)c1CCN1CCC(C(=O)c2ccc(F)cc2)CC1 | inactive |  |
